Source: PubChem BioAssay (NCATS)
Results filed as inconclusive are left out. Values without a mark were called inactive. Activity calls are given as the source filed them. The call rests on the fitted dose curve; in most records, active means well fitted cell-killing curve with a large enough effect; inconclusive means small, poorly fitted or top-dose-only effect, or effect the other way; inactive means flat fitted curve, though single readings scatter.

System: PA-1
Assay: Primary qHTS to identify gynecologic anti-cancer compounds using libraries of approved drugs and bioactive compounds (AID 1345084); further: nearly all actives have a fitted effect of over 55% in size
Settings: Gynecologic cancer cell panel viability, ATPlite luminescence, 48 h; series mostly up to 57.5 µM; activity change, negative = cytotoxicity: at the top concentration
Procedure, shortened: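 Cells, 1,000 per well, were allowed to settle for 16 h at 37 C before compound addition. Five concentrations were tested for 48 h, and viability was read by ATPlite luminescence after 15 min at room temperature.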
On the % scale 0 is the no-effect control and ±100 the full control effect; potency means the concentration at half of the fitted maximal effect.

Row | SMILES | activity change, negative = cytotoxicity | Potency
1 | CC(NCCCc1cccc(C(F)(F)F)c1)c1cccc2ccccc12 (centres undefined) | 7.66% [at 25.3 µM] | –
2 | CCNC1(C(N)=O)CN(c2nc(C)nc3c(-c4ccc(Cl)cc4)c(-c4ccccc4Cl)nn23)C1 | -0.0017% | –
3 | CCc1c(Cl)c(O)c(Cl)c(O)c1C(=O)O[C@H]1[C@H](O)[C@H](OC)[C@H](OC/C2=C\C=C\C[C@H](O)/C(C)=C\[C@H](CC)[C@@H](O[C@@H]3OC(C)(C)[C@@H](OC(=O)C(C)C)[C@H](O)[C@@H]3O)/C(C)=C/C(C)=C/C[C@@H]([C@@H](C)O)OC2=O)O[C@@H]1C | 6.07% [at 25.3 µM] | –
4 | CCCN(CCc1ccsc1)C1CCc2c(O)cccc2C1 (centres undefined) | 4% | –
5 | CC(=O)O[C@@H]1[C@@H](O)[C@H](O[C@@H]2[C@@H](O)[C@@H](O)[C@H](O[C@H]3[C@H](O[C@H]4[C@H](O[C@H]5CC[C@@]6(C)C(CC[C@]7(C)C6CC=C6[C@@H]8CC(C)(C)CC[C@]8(C(=O)O)CC[C@]67C)[C@]5(C)CO)O[C@H](CO)[C@@H](O)[C@@H]4O)OC[C@@H](O)[C@@H]3O)O[C@H]2C)OC[C@H]1O (some centres undefined) | -1.55% [at 11.6 µM] | –
6 | Fc1ccc2c(CCNCc3cccc(OCC(F)(F)C(F)F)c3)c[nH]c2c1 | 3.48% | –
7 | Cc1cc2c(cc1N1C(=O)c3cccc4c(CCCO)ccc(c34)C1=O)n(C)c(=O)n2C | -43.6% [at 25.3 µM] | –
8 | Cc1c(F)ccc(C(=O)Nc2cc([N+](=O)[O-])ccc2N2CCN(C)CC2)c1Cl | 22.1% | –
9 | Cc1ccnc(NC(=O)C(C)c2cccc(C(=O)c3ccccc3)c2)c1 (centres undefined) | 4.01% | –
10 | CC1=CC2/C=C(\C)CCC(O)C/C=C/C(=O)OC23C(=O)NC(CC(C)C)C3C1C (centres undefined) | 14.8% [at 25.3 µM] | –
11 | CC[C@H]1CN(c2nc(N)c(C(N)=O)nc2Cl)CCN1C1CCN(Cc2ccc(Cl)cc2)CC1 | 3.67% | –
12 | COc1cccc(NCCC2(c3ccccc3)CC(C)(C)OC(C)(C)C2)c1 | -14.9% | –
13 | CNc1cc2[nH]c(=O)n(-c3ccc(NC(=O)NS(=O)(=O)c4ccc(Cl)s4)cc3)c(=O)c2cc1F | 2.12% | –
14 | Fc1ccc(CN2CCC(Nc3ccc(C(F)(F)F)nn3)CC2)cc1F | 2.01% | –
15 | COc1cc(OC)c(NC(=O)c2ccc(Cc3cc4c(cc3C)C(C)(C)CCC4(C)C)o2)c(OC)c1 | -9.45% | –
16 | C/C=C(/C=C(C)/C=C/C=C/C=C(\C)C(=O)C12OC1C(O)(CCO)NC2=O)C(=O)OC (centres undefined) | 6.1% [at 25.3 µM] | –
17 | C=C1C(=O)OC2C1CCC1(C)C(O)CCC(=C)C21 (centres undefined) | -6.24% | –
18 | Cc1cc(F)c(C(=O)Nc2cccc(-c3nncn3C(C)C)n2)cc1-n1cnc(C2CC2)c1 | -4.98% [at 25.3 µM] | –
19 | C/C=C(/C)C(=O)OC1C=C2C3C(C)C(C)C(OC(=O)C(C)C(C)O)CC3(C)CCC2(C)C2(C)CC(OC(C)=O)C3C(C)(C)C(O)C(=O)CC3(C)C12 (centres undefined) | 24.1% [at 25.3 µM] | –
20 | Cc1nc(Nc2ccc(F)cc2)nc(N2CCc3ccccc3C2C)c1C (centres undefined) | -8.34% | –

Row | SMILES | activity change, negative = cytotoxicity | Potency
21 | C#CC(=O)N(c1ccc(OC)cc1OC)C(C(=O)NCC(=O)OCC)c1cccs1 (centres undefined) | – | 1580 nM (active)
22 | COC1CCN(C(=O)c2cc(Cc3n[nH]c(=O)c4ccccc34)ccc2F)CC1 | -1.11% | –
23 | CCCc1ccc(OCC(=O)N(Cc2nc(-c3cccnc3)no2)C(C)C)cc1 | -17.5% | –
24 | CC(=O)OC1CC(C)(C(=O)O)CC2C3=CC(=O)C4C5(C)CCC(OC6OC(C(=O)O)C(O)C(O)C6OC6OC(C(=O)O)C(O)C(O)C6O)C(C)(C)C5CCC4(C)C3(C)CCC12C (centres undefined) | 22.8% [at 11.6 µM] | –
25 | C=CC(=O)N1CCN(C(=O)CNc2cc(-c3ccccc3Cl)c(Cl)cc2OC)CC1 | -26.5% | –
26 | Cc1c(C(=O)NCc2cccnc2)nn(-c2ccc(Cl)cc2Cl)c1-c1ccc(Cl)cc1 | -1.8% | –
27 | Cc1cccc(C#Cc2cc(F)cc(C#N)c2)n1 | -10.4% | –
28 | NCC(CNc1nc(Nc2cccc(NC(=O)N3CCCC3)c2)ncc1I)C(=O)c1cccs1 (centres undefined) | 5.08% | –
29 | COc1cc(C(N)=O)nc(-c2ccccn2)c1O | -24% | –
30 | COc1cc(O)cc(OC2OC(CO)C(O)C(O)C2O)c1 (centres undefined) | 9.08% | –
31 | N#Cc1ccc(N2N=C3c4ccc(C(=O)O)cc4CC[C@@H]3[C@@H]2C2CCCC2)cc1Cl | 4.97% | –
32 | O=C([C@@H](Cc1cccc(C(F)(F)F)c1)NS(=O)(=O)c1cc(F)c2c(c1)CCNC2)N1CCCC1 | 13.8% | –
33 | CCNC(=O)c1noc(-c2cc(Cl)c(O)cc2O)c1-c1ccc(OC)cc1 | – | 562 nM (active)
34 | O=C(NCc1nc2ccccc2c(=O)n1-c1ccc(F)cc1)Nc1ccc(Cl)c(C(F)(F)F)c1 | 8.62% | –
35 | C=C1C(=O)O[C@@H]2/C=C(\CO)CC/C=C(\CO)[C@H](OC(C)=O)C(OC(=O)C(C)CC)C12 (some centres undefined) | 13% [at 25.3 µM] | –
36 | O=C(NCC1CCN(Cc2cccc(Cl)c2)CC1)[C@@H]1CCCN(c2ncnc3c2nc2n3CCCC2)C1 | -0.985% | –
37 | C=C1C(=O)O[C@H]2C1CCC(C)=C1C(=O)C=C(C)[C@@]12O (some centres undefined) | -27.4% | –
38 | COC(=O)/C=C/C=C/C(=O)OC1C=C2COC(=O)C2(O)C2(C)CCCC(C)(C)C12 (centres undefined) | 12.4% [at 25.3 µM] | –
39 | CC1(C)CC[C@]2(C(=O)O)[C@H](O)C[C@]3(C)C(=CCC4[C@@]5(C)CC[C@H](O[C@@H]6O[C@H](CO[C@@H]7OC[C@H](O)[C@H](O)[C@H]7O[C@@H]7OC[C@H](O)[C@H](O)[C@H]7O)[C@@H](O)[C@H](O)[C@H]6O)C(C)(C)C5CC[C@]43C)[C@@H]2C1 (some centres undefined) | 4.95% [at 11.6 µM] | –
